APP 5'UTR act: activators of APP 5'UTR luciferase reporter, primary screen, SH-SY5Y cells. SH-SY5Y APP 5'UTR luciferase reporter, luminescence; zero percent = DMSO vehicle wells. activation, % at 2 µM. hit rate 1% among 190,000;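 active means activation above a set limit, based on mean plus 3 SD of controls, cut at about 140% in these data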
STAT1 act: STAT1 signaling activators, primary screen, cell-based, HTS, luciferase reporter; NIH 3T3 STAT1-luciferase reporter, IFN-gamma, luminescence; 100% = IFN-gamma alone, no compound; activation (% of control), % at 5.5 µM; hit rate 2.6% among 200,000;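 active means activation above the screen-wide mean activation plus 3 SD, cut at about 130% in these data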;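 further: raw ratio to IFN-gamma control signal so 100% means no change and 0% no light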
NF-kB neuron act: activators of NF-kB expression in neurons, primary screen, cell-based, HTS. human neuronal cells, NF-kB reporter expression; active compounds read high. fold change at 12.5 µM. hit rate 1.6% among 190,000; in the data active means fold change above about 3.3
Hsp70 act: Hsp70 transcriptional activators, primary screen, cell-based, HeLa, Hsp70 promoter luciferase, luminescence, 10 µM; HeLa Hsp70 promoter luciferase reporter; scaled: vehicle 0, proteasome-inhibitor control 100%; AID 1203, 2008; activation, % at 10 µM; hit rate 0.04% among 200,000;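 active means activation above the mean across all tested compounds plus 3 SD, cutoff set per campaign, cut at about 5.5% in these data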;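 further: 100% = MG132 at 30 µM as the positive control and 0% = DMSO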
APP 5UTR inh: inhibitors of APP translation via 5'UTR reporter, primary screen, APP 5'UTR luciferase, SH-SY5Y cells; SH-SY5Y APP 5'UTR-luciferase reporter, luminescence; hit rate 0.82% among 190,000; inhibition, % at 2 µM;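 active means inhibition above a set limit, derived from the sample mean plus 3 SD, cut at about 45% in these data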
Wee1 stabilizer: Wee1 degradation inhibitors, primary screen, cell-based, HeLa, Wee1K328M-luciferase, luminescence. Wee1-like protein kinase (Homo sapiens), P30291. HeLa Luc-Wee1K328M stability; 100% = proteasome inhibitor MG132 effect. reporter increase, % at 5 µM. hit rate 1.2% among 220,000. AID 1321, 2008;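 active means activation above the mean of all tested compounds plus 3 SD, set per screening run, cut at about 8.8% in these data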;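 further: cells exposed to compound for 20 h before luminescence read; 0% = DMSO alone and 100% = MG132 at 30 µM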
Target sequence (P30291 whole entry K328M): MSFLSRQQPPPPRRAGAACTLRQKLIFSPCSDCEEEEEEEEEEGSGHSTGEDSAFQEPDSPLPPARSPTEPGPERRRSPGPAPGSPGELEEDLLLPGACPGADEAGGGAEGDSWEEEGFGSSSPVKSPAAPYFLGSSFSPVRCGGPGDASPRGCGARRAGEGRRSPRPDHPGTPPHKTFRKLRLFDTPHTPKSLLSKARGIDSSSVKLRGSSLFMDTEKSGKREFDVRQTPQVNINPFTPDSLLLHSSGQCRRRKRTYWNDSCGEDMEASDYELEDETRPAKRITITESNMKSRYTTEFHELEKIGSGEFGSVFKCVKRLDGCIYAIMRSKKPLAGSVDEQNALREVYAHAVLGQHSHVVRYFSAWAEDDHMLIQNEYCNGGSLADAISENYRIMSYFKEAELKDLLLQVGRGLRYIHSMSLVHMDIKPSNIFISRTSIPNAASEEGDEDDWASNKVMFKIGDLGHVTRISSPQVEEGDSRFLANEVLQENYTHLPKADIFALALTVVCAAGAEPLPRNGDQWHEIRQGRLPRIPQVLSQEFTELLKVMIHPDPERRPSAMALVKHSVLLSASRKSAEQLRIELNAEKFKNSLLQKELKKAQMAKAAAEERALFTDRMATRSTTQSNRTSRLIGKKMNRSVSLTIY
* = called active by the depositor; · = no result given. Rows were chosen to be rich in hits. Some 4.8% of all compounds tested hit in one or more screens of this group.

SMILES	APP 5'UTR act	STAT1 act	NF-kB neuron act	Hsp70 act	APP 5UTR inh	Wee1 stabilizer
CCN1CCN(S(=O)(=O)c2ccc(OC)c(Br)c2)CC1	3	101	1.2	0	-3	0
C/C(=N/NC(=O)c1ccc2c(c1)OCO2)c1ccc(Br)s1	81	136*	1.5	0	-82	-4
Cc1cccc(CSC(Nc2ccc(F)cc2)=C(C#N)C#N)c1	-48	79	0.35	0	48*	-3
Cn1c(C(=O)NCc2ccccn2)cc2c(=O)n3ccccc3nc21	17	133*	1.9	0	-17	-1
CCOc1ccc(-n2c(C)nc3cc(C(=O)NCc4ccco4)ccc32)cc1	-5	98	1	0	5	9.5*
Cc1ccc(NC(=O)CSc2nnc(-c3ccccc3C)o2)cc1C	38	101	2.5	0	-38	0
CC1=C(Sc2nc3ccccc3[nH]2)C(=O)NC(C)(C)C1	-48	106	1.2	0	48*	7
Cc1cccn2cc(CSc3ccccc3N)nc12	-3	139*	3.2	0	3	4
CNC(=O)c1ccc(-c2ccc(F)cc2)s1	86	119	2.8	0	-86	2
Cc1ccccc1NC(=O)Cn1nnc(C(=O)NCc2ccco2)c1N	15	97	1.3	0	-15	0
CC(=O)N/N=c1\sc2ccccc2n1C	12	112	1.2	0	-12	4
Cc1ccc(N=Nc2c(O)n(CN3CCOCC3)c3ccccc23)cc1	167*	163*	2.9	1	-167	4
COc1ccccc1-c1nc(-c2ccccn2)no1	98	68	2.5	0	-98	0
NNC(=O)c1oc2ccccc2c1-n1cccc1	-62	87	1.2	0	62*	-3
CN(C(=O)c1cccnc1)c1nnc(-c2ccccn2)s1	26	136*	1.7	1	-26	1
CCC(=O)Nc1cc2nn(-c3ccc(OC)cc3)nc2cc1C	162*	133*	2.2	0	-162	1
O=[N+]([O-])c1cc2c(cc1C=Nc1ccccc1)OCO2	3	99	1.1	0	-3	1
COc1ccccc1CNC(=O)CSc1ccc(C)cc1	3	104	1.4	0	-3	2
CCn1c(SCc2ccccc2)nnc1-c1ccc(S(=O)(=O)N2CCCCC2)cc1	7	82	0.55	-1	-7	-1
Cc1ccnc(N=Cc2nc(-c3ccccc3Br)oc2O)c1	20	142*	2	0	-20	8
C=CCN(CC=C)CCCOc1ccc(Br)cc1Cl	1	102	1.3	0	-1	8
Cn1nccc1C(=O)Nc1sc2c(c1C(N)=O)CCCC2	33	146*	1.5	1	-33	2
O=c1[nH]c(N/N=C/c2ccc(O)cc2)nc2ccccc12	134	144*	2.9	0	-134	1
O=C(COc1ccc(F)cc1)c1ccc2c(c1)CCCC2	71	137*	·	0	-71	-1
COc1ccccc1-c1cc(C(=O)N2CCCc3ccccc32)no1	27	124	0.69	0	-27	9.8*
SMILES	APP 5'UTR act	STAT1 act	NF-kB neuron act	Hsp70 act	APP 5UTR inh	Wee1 stabilizer
Clc1ccc(OCCSc2ncccn2)cc1	102	131*	3.2	0	-102	-1
CCCCOc1c(Br)cc(/C=C2\N=C(C)OC2=O)cc1OCC	4	103	0.96	0	-4	0
CCOC(=O)c1cnc2c(N=Nc3cccc(Cl)c3)c(N)nn2c1N	-7	102	1.3	0	7	2
CC1Cc2ccccc2N1C(=O)CNc1ccccc1N1CCCCC1 (centres undefined)	11	105	0.92	0	-11	1
CCOc1ccc(/C(O)=C2\C(=O)C(=O)N(CCN(C)C)C2c2cc(OC)ccc2OC)cc1Cl (centres undefined)	7	102	·	0	-8	-2
CCOC(=O)c1c(C)[nH]c(C(=O)COC(=O)CNC(=O)C2CCCCC2)c1C	-10	136*	1.1	0	10	-2
CCCOc1ccc(/C=N\NC(=O)CCc2n[nH]c(=O)[nH]c2=O)cc1OC	-1	96	0.96	1	1	9.6*
O=C(Nc1cccc(-c2nc3ccccc3s2)c1)c1cc(-n2cnnc2)ccc1Cl	31	106	0.84	0	-31	-2
CCOC(=O)C1=NN(C(=O)c2ccc(OC)cc2)C(O)(c2ccc(Cl)cc2)C1 (centres undefined)	-15	108	1.1	0	15	-2
Cc1cc(N/N=C/c2c(O)ccc3ccccc23)nc(-c2ccccc2O)n1	-58	98	0.45	0	58*	-2
CCS(=O)(=O)N1Cc2ccccc2CC1C(=O)Nc1nc(C)cs1 (centres undefined)	104	134*	1.1	0	-104	-3
Clc1ccc(-c2nnc(-c3ccco3)o2)cc1	91	144*	2.3	0	-91	-2
BrC(=C\c1ccccc1)/C=N/Nc1ccc2nncn2n1	·	·	·	·	·	-3
O=C1NCC2=C1C(c1ccc(Br)cc1)Nc1ccccc1N2 (centres undefined)	27	103	2.2	0	-27	9.6*
Cc1ccccc1/C=N/Nc1ncnc2nc[nH]c12	·	·	·	·	·	0
CC(=O)Cc1nsc(NC(=O)c2cccc(F)c2)n1	-1	142*	1.8	0	1	2
CC(C)Cc1cc(C(=O)Nc2ccc3c(c2)OCO3)no1	49	132*	2.7	0	-49	0
CC1Cc2cc(/C(O)=C3/C(=O)C(=O)N(CCCn4ccnc4)C3c3ccncc3)ccc2O1 (centres undefined)	12	97	1	0	-12	0
c1ccc(-n2ncc3c2ncn2nc(-c4ccco4)nc32)cc1	93	137*	2	1	-93	2
O=c1c(=NNc2ccccc2Cl)c(=O)c2ccccc12	154*	102	0.93	0	-154	-1
O=C(NCc1ccco1)c1ccc2c(c1)C(=O)N(Cc1ccccc1)C2=O	13	94	1.3	0	-13	4
CCOC(=O)c1[nH]c2c(c1-c1ccccc1)C(=O)CC(c1ccccc1)C2 (centres undefined)	18	108	1.6	0	-18	-3
CCC(NC(=O)c1ccccc1NC(=O)c1ccccc1)C(=O)NNC(=O)c1cccnc1 (centres undefined)	·	·	·	·	·	1
Cc1ccc(CNC(=O)CC2C(=O)Nc3c2c(=O)n(C)c(=O)n3Cc2ccccc2)cc1 (centres undefined)	7	95	0.95	0	-7	1
COc1cccc2cc(C(=O)c3ccc([N+](=O)[O-])cc3)oc12	50	135*	2	0	-50	-1
COc1ccc(/C=N/NC(=O)CCc2n[nH]c(=O)[nH]c2=O)cc1OC	-4	98	1.1	0	4	4
Cc1cccc(C(=O)O/N=C(\N)c2cccc([N+](=O)[O-])c2)c1	95	130*	2.9	0	-95	1
CCCC1=Nc2cc(C(=O)NCCCOC(C)C)ccc2Sc2ccccc21	-2	91	1.1	0	2	3

Screening results deposited in PubChem by several laboratories.
